According to PubChem BioAssay (EPA / NIEHS):
Results filed as inconclusive are left out. Activity calls are given as the source filed them. How the source made its calls, unless noted: active means hit-call score of the fitted dose curve at least 0.9, where 1 is the maximum; inconclusive means response in the unintended direction; inactive means score below 0.9.

Key:
[1] = molecular target: Cellular tumor antigen p53 (Homo sapiens) (UniProt P04637); experiment: TOX21_p53_BLA_p3_ratio: Tox21 HCT-116 p53 Agonism Beta-lactamase Assay, Ratio, Phase 3 (AID 2283596)
Chain of Cellular tumor antigen p53 (Homo sapiens) (P04637 whole entry, looked up): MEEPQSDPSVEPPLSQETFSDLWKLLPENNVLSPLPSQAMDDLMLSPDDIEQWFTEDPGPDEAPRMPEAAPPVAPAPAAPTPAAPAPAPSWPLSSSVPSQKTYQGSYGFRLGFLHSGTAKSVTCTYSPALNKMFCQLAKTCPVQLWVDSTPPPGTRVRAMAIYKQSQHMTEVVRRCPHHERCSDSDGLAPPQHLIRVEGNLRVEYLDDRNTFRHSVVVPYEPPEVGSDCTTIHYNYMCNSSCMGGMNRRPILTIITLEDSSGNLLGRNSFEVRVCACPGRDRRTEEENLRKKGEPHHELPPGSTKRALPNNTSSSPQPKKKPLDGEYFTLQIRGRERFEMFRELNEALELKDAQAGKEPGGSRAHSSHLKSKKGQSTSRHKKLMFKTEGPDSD
Outline: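 HCT116 p53-bla cells (4000/well) given compound in DMSO (217-fold dilution) after 5 h, incubated 16 h at 37C. CCF4-AM substrate 2 h at room temperature; 460/530 nm emission ratio, gain fitted against DMSO.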

[2] = TOX21_p53_BLA_p4_viability: Viability Assessment in the Tox21 HCT-116 p53 Agonism Beta-lactamase Assay, Phase 4 (AID 2283597);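 further: hits lower the luminescence signal meaning cytotoxicity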
Outline: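 HCT-116 p53-bla cells, 4000/well, dosed after 5 h attachment and incubated 16 h at 37 °C, 5% CO2. Viability from CellTiter-Glo ATP luminescence after 30 min at room temperature, taken after the beta-lactamase read; loss of signal indicates cytotoxicity.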

[3] = molecular target: Cellular tumor antigen p53 (Homo sapiens) (UniProt P04637); experiment: TOX21_p53_BLA_p5_ratio: Tox21 HCT-116 p53 Agonism Beta-lactamase Assay, Ratio, Phase 5 (AID 2283599)
Outline: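 HCT-116 p53-bla cells (4000/well) plated 5 h, dosed with compound (217-fold DMSO dilution) for 16 h at 37 C; CCF4-AM substrate 2 h at room temperature. Activity is the 460/530 nm emission ratio (405 nm excitation), fitted in gain-of-signal direction versus DMSO.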

[4] = UKN5_HCS_SBAD2_cell_viability: Viability Assessment in the University of Konstanz (UKN) Leist Lab Neurite Outgrowth Assay in human iPSC-derived immature Dorsal Root Ganglia Neurons (UKN5) (AID 2284056; active means hit-call score of the fitted dose curve at least 0.9, where 1 is the maximum; inactive means score below 0.9)
Outline: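 iPSC-derived immature peripheral neurons (SBAD2) seeded on Matrigel with CHIR99021, SU5402 and DAPT, dosed 1 h later for 24 h. Viability from Hoechst H-33342 and calcein-AM live staining, high-content imaging; bidirectional fit versus DMSO.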

[5] = UKN5_HCS_SBAD2_neurite_outgrowth: University of Konstanz (UKN) Leist Lab Neurite Outgrowth Assay in human iPSC-derived immature Dorsal Root Ganglia Neurons (UKN5) (AID 2284070; active means hit-call score of the fitted dose curve at least 0.9, where 1 is the maximum; inactive means score below 0.9); settings: actives raise or lower the signal
Outline: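 Human iPSC-derived immature DRG neurons (SBAD2) on Matrigel with CHIR99021 (1.5 uM), SU5402 (5 uM), DAPT (5 uM); compounds added 1 h post-seeding for 24 h. Calcein-AM neurite area imaged; bidirectional fit vs DMSO.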

[6] = UKN2_HCS_IMR90_neural_migration: University of Konstanz (UKN) Leist Lab Neural Crest Cell Migration Assay in human induced IMR90 Pluripotent Stem Cells (UKN2) (AID 2284204; active means hit-call score of the fitted dose curve at least 0.9, where 1 is the maximum; inactive means score below 0.9); settings: actives raise or lower the signal
Outline: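 iPSC-derived IMR90 neural crest cells seeded around stoppers on PLO/laminin/fibronectin; migration started in N2-S medium with EGF/FGF, compounds added after 24 h for 24 h. Migration into cell-free area imaged after calcein-AM/Hoechst staining; bidirectional fit versus DMSO.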

[7] = UKN2_HCS_IMR90_cell_viability: Viability Assessment in the University of Konstanz (UKN) Leist Lab Neural Crest Cell Migration Assay in human induced IMR90 Pluripotent Stem Cells (UKN2) (AID 2284233; active means hit-call score of the fitted dose curve at least 0.9, where 1 is the maximum; inactive means score below 0.9;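 further: viability of neural crest cells differentiated from IMR90 iPSC measured by calcein-AM fluorescence imaging; cells exposed to compound for 24 h after a 24 h migration phase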)
Outline: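 Neural crest cells derived from IMR90 iPSC migrate into a stopper-free zone for 24 h in EGF/FGF medium, then are exposed to compound for 24 h. Viability assessed by calcein-AM and Hoechst staining with high-content imaging, fitted bidirectionally versus DMSO.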

[8] = TOX21_p53_BLA_p5_viability: Viability Assessment in the Tox21 HCT-116 p53 Agonism Beta-lactamase Assay, Phase 5 (AID 2283600)
Outline: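 HCT-116 p53 beta-lactamase reporter cells, 4000/well, were exposed to compound (pin transfer, 217-fold dilution) for 16 hours at 37C. Cellular ATP was read by CellTiter-Glo luminescence after 30 min at room temperature.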

[9] = molecular target: Cellular tumor antigen p53 (Homo sapiens) (UniProt P04637); experiment: TOX21_p53_BLA_p4_ratio: Tox21 HCT-116 p53 Agonism Beta-lactamase Assay, Ratio, Phase 4 (AID 2283601)
Outline: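 HCT-116 p53 beta-lactamase reporter cells (4000/well) preincubated 5 h, then compound (217-fold dilution of DMSO stock) for 16 h at 37C. CCF4-AM substrate added 2 h at room temperature; 460/530 nm emission ratio fitted upward versus DMSO.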

PGR (gene 5241) [10] = molecular target: PGR (gene 5241) (UniProt P06401); experiment: TOX21_PR_BLA_Followup_Agonist_ratio: Tox21 HEK293 Progesterone Receptor (PR) Agonism Beta-lactamase Follow-Up Assay, Ratio (AID 2283933)
Chain of PGR (gene 5241) (P06401 whole entry, looked up, the tested form may be a part): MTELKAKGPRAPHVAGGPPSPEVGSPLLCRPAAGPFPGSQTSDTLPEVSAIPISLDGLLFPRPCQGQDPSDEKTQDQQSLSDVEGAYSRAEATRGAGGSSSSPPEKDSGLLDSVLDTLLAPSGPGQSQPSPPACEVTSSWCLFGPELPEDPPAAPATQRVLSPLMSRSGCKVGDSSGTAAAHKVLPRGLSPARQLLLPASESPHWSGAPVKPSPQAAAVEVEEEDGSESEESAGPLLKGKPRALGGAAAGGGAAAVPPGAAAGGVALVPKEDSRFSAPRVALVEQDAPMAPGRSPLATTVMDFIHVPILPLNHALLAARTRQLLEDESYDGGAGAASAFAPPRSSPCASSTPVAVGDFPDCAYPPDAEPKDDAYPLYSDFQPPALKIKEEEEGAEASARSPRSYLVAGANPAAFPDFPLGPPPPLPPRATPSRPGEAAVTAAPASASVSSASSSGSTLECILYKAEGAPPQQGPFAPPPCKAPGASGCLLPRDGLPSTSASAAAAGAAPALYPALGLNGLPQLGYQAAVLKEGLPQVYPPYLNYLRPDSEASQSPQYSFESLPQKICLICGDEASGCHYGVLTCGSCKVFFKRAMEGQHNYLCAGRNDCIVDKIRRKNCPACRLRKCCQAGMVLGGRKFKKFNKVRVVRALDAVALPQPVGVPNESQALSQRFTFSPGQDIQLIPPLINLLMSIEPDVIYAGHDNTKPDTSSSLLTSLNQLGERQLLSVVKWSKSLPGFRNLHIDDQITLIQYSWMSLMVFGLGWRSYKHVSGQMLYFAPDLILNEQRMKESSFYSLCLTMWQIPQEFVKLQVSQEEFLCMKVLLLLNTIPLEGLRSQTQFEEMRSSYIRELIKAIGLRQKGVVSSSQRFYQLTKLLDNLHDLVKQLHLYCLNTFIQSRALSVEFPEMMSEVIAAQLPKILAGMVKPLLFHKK
Outline: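 PR-UAS-bla HEK293T cells (GAL4-UAS beta-lactamase reporter) in medium with 2% charcoal-stripped FBS received compounds after 6 hr at 37C, then incubated 16 hr. LiveBLAzer FRET substrate added, 2 hr room temperature; cleaved/uncleaved (ch2/ch1) ratio fitted upward versus DMSO.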

PGR (gene 5241) [11] = molecular target: PGR (gene 5241) (UniProt P06401); experiment: TOX21_PR_BLA_Followup_Antagonist_ratio: Tox21 HEK293 Progesterone Receptor (PR) Antagonism Beta-lactamase Follow-Up Assay, Ratio (AID 2283934)
Outline: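 PR-UAS-bla HEK293T cells in medium with 2% charcoal-stripped FBS were treated with compounds plus 1 nM (final) promegestone (R5020) for 16 hr at 37C. LiveBLAzer B/G FRET substrate was then added for 2 h at room temperature; signal is cleaved/uncleaved substrate ratio versus DMSO.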

[12] = TOX21_PR_BLA_Followup_Agonist_viability: Viability Assessment in the Tox21 HEK293 Progesterone Receptor (PR) Agonism Beta-lactamase Follow-Up Assay (AID 2283935);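 further: signal loss means lower viability so actives are cytotoxic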
Outline: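 PR-UAS-bla HEK293T cells in 2% charcoal-stripped FBS medium, compound added after 6 hr plating, 16 hr at 37C/5% CO2. After bla FRET read, CellTiter-Glo added; luminescence read after 30 min at room temperature; signal loss marks cytotoxicity.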

[13] = TOX21_PR_BLA_Followup_Antagonist_viability: Viability Assessment in the Tox21 HEK293 Progesterone Receptor (PR) Antagonism Beta-lactamase Follow-Up Assay (AID 2283936);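 further: hits lower the luminescence signal meaning cytotoxicity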
Outline: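 PR-UAS-bla HEK293T cells (3,000/well, 2% charcoal-stripped FBS) given compound plus R5020 agonist, 16 h at 37C. CellTiter-Glo added after bla read, 30 min at room temperature; luminescence loss indicates cytotoxicity.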

PGR (gene 5241) [14] = molecular target: PGR (gene 5241) (UniProt P06401); experiment: TOX21_PR_LUC_Followup_Agonist: Tox21 HEK293 Progesterone Receptor (PR) Agonism Luciferase Follow-Up Assay (AID 2283937; active means hit-call score of the fitted dose curve at least 0.9, where 1 is the maximum; inactive means score below 0.9)
Outline: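 HEK293-PR-A-luc cells, pre-cultured 5 days in medium with 10% charcoal-stripped FBS, were seeded at 3,000 cells/well, rested 5 h at 37C, then exposed to compounds 16 h at 37C; luciferase read by ONE-Glo luminescence after 30 min.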

PGR (gene 5241) [15] = molecular target: PGR (gene 5241) (UniProt P06401); experiment: TOX21_PR_LUC_Followup_Antagonist: Tox21 HEK293 Progesterone Receptor (PR) Antagonism Luciferase Follow-Up Assay (AID 2283938);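 further: curve fitted upward as signal gain over DMSO baseline despite antagonist label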
Outline: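 HEK293-PR-A-luc cells, 3,000/well, preincubated 5 h at 37C before compound addition in DMSO; 16 h compound exposure at 37C. ONE-Glo luciferase luminescence read after 30 min at room temperature, fitted relative to DMSO baseline.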

[16] = TOX21_PR_LUC_Followup_Antagonist_viability: Viability Assessment in the Tox21 HEK293 Progesterone Receptor (PR) Antagonism Luciferase Follow-Up Assay (AID 2283940)
Outline: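 HEK293-PR-A-luc cells, precultured 5 days in assay medium with 10% charcoal-stripped FBS, were seeded at 3,000 cells/well, treated with compounds in DMSO for 16 h at 37C, and viability was read as cellular ATP by CellTiter-Glo luminescence.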

[17] = TOX21_PR_LUC_Followup_Agonist_viability: Viability Assessment in the Tox21 HEK293 Progesterone Receptor (PR) Agonism Luciferase Follow-Up Assay (AID 2283941);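 further: loss of signal means cytotoxicity so actives lower viability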
Outline: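 HEK293-PR-A-luc cells, pre-cultured 5 days in 10% charcoal-stripped FBS, were seeded at 3,000 cells/well, rested 5 h at 37C, then given compound in DMSO for 16 h at 37C. Cellular ATP was read by CellTiter-Glo luminescence; signal loss indicates cytotoxicity.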

THRA (gene 7067) = THRA (gene 7067) (UniProt P10827); experiment: TOX21_TRA_COA_Agonist_Followup_ratio: Tox21 Thyroid Hormone Receptor alpha Agonism through Coactivator Recruitment Follow-Up Assay, Ratio (AID 2283948; active means hit-call score of the fitted dose curve at least 0.9, where 1 is the maximum; inactive means score below 0.9)
Chain of THRA (gene 7067) (P10827 whole entry, looked up, the tested form may be a part): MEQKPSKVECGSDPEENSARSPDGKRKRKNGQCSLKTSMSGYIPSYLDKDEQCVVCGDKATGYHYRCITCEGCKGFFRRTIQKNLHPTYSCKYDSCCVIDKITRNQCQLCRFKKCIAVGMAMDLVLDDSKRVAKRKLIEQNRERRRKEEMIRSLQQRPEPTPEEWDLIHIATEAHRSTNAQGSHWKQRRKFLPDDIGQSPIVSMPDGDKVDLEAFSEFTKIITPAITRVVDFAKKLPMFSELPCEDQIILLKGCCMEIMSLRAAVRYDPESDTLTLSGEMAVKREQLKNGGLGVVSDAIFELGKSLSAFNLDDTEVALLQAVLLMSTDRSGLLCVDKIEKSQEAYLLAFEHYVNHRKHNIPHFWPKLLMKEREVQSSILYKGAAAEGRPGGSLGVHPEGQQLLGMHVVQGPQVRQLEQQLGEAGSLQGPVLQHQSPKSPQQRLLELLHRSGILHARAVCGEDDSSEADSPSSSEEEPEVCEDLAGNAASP
Outline: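 Cell-free TR-FRET: GST-tagged TRα LBD (2.5 nM) with 0.10% BSA and compound, then fluorescein-SRC-2 peptide (200 nM) and Tb-anti-GST antibody (2 nM). Readout 520:495 nm ratio (ex 340 nm), normalized to DMSO (0%) and T3 (100%).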

THRB (gene 7068) [18] = molecular target: THRB (gene 7068) (UniProt P10828); experiment: TOX21_TRB_BLA_Agonist_Followup_ratio: Tox21 Thyroid Hormone Receptor beta Agonism Beta-lactamase (BLA) Follow-Up Assay, Ratio (AID 2283954)
Chain of THRB (gene 7068) (P10828 whole entry, looked up, the tested form may be a part): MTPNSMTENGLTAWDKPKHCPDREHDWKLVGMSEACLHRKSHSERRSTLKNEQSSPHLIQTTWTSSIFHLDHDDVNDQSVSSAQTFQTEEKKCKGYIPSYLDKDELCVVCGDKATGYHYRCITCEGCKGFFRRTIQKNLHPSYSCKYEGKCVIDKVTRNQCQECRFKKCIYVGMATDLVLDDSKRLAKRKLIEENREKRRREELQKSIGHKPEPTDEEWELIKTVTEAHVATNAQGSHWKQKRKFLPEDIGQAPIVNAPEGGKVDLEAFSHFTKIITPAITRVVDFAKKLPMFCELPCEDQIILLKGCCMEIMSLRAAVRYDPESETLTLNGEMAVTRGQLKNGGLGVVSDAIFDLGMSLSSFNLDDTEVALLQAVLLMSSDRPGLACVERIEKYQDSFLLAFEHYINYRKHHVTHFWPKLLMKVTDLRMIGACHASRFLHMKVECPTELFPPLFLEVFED
Outline: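 Human TRβ LBD–GAL4 DBD fusion in GeneBLAzer UAS-bla HEK293T cells; 11 concentrations in triplicate, 18 h at 37°C/5% CO2, T3 as agonist control. CCF4-AM substrate 2 h at room temperature; 460:530 nm ratio fitted for gain of signal versus DMSO.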

THRB (gene 7068) [19] = molecular target: THRB (gene 7068) (UniProt P10828); experiment: TOX21_TRB_COA_Agonist_Followup_ratio: Tox21 Thyroid Hormone Receptor beta Agonism through Coactivator Recruitment Follow-Up Assay, Ratio (AID 2283963; active means hit-call score of the fitted dose curve at least 0.9, where 1 is the maximum; inactive means score below 0.9)
Outline: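 Cell-free TR-FRET coactivator recruitment: GST-tagged TRβ LBD (5.0 nM) with 0.10% BSA incubated with compound, then fluorescein-SRC-2 peptide (200 nM) and Tb-anti-GST antibody (2 nM) added. 520:495 nm ratio normalized to DMSO (0%) and T3 (100%).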

[20] = molecular target: Retinoic acid receptor RXR-alpha (Homo sapiens) (UniProt P19793); experiment: TOX21_TR_RXR_BLA_Agonist_Followup_ratio: Tox21 Thyroid Hormone Receptor beta Retinoid X Receptor alpha (RXRa) Agonism Beta-lactamase (BLA) Follow-Up Assay, Ratio (AID 2283968)
Chain of Retinoic acid receptor RXR-alpha (Homo sapiens) (P19793 whole entry, looked up, the tested form may be a part): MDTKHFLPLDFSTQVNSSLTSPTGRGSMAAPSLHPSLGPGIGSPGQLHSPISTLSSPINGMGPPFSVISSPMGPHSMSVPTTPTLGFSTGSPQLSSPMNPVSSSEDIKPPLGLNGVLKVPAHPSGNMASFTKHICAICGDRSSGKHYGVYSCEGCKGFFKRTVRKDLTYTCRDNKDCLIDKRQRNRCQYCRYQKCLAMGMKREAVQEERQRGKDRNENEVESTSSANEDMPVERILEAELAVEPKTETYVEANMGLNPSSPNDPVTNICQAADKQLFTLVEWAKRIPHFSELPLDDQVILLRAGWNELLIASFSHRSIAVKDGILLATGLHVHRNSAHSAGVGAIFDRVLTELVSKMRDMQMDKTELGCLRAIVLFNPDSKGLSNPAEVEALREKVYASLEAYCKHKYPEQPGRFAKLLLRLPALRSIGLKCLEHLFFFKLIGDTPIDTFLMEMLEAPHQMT
Outline: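 RXRa-UAS-bla HEK293T cells (GAL4 beta-lactamase reporter) were treated with compounds at 11 concentrations in triplicate for 16 h at 37C/5% CO2, then loaded with CCF4-AM substrate for 2 h at room temperature; activity is the 460:530 nm ratio versus DMSO baseline.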

[21] = molecular target: Thyroid hormone receptor alpha (Rattus norvegicus) + Thyroid hormone receptor beta (Rattus norvegicus) (UniProt P18113+P63059); experiment: TOX21_TR_LUC_GH3_Agonist_Followup: Tox21 GH3 Thyroid Hormone Receptor Agonism Luciferase Follow-Up Assay (AID 2283939)
Chain of Thyroid hormone receptor alpha (Rattus norvegicus) + Thyroid hormone receptor beta (Rattus norvegicus) (P63059 whole entry, looked up): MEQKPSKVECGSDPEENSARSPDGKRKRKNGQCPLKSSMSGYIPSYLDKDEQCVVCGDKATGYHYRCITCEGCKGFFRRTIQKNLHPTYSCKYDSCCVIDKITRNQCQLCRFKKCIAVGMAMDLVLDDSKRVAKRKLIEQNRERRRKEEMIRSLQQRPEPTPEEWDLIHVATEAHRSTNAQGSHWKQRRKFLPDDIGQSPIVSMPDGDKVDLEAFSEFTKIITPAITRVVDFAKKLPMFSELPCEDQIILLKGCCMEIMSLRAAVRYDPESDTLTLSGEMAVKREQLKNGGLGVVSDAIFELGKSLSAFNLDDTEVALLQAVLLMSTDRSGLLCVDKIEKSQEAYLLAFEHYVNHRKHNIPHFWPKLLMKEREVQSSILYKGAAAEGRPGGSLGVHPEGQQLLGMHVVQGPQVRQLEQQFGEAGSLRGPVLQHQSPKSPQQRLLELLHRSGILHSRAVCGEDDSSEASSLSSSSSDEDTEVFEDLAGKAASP
Chain of Thyroid hormone receptor alpha (Rattus norvegicus) + Thyroid hormone receptor beta (Rattus norvegicus) (P18113 whole entry, looked up): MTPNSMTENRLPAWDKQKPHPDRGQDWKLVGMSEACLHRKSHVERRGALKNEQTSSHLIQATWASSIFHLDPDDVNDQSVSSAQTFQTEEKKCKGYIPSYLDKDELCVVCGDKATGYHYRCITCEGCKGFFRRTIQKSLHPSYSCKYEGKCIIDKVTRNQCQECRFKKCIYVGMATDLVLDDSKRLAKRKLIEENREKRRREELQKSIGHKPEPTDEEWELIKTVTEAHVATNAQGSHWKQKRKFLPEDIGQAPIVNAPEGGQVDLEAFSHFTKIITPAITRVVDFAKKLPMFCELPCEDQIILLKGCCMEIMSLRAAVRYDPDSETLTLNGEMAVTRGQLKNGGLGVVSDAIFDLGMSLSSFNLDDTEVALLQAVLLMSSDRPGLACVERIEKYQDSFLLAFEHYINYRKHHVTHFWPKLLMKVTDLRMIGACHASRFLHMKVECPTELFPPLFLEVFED
Outline: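 Rat GH3 cells (1,500/well) in serum-free assay medium, treated with 15-point series, 92 uM to 5 nM final, for 24 h at 37C. Luciferase via ONE-Glo luminescence; gain of signal fitted against DMSO, T3 positive control.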

[22] = TOX21_TR_RXR_BLA_Agonist_Followup_viability: Viability Assessment in the Tox21 Thyroid Hormone Receptor beta Retinoid X Receptor alpha (RXRa) Agonism Beta-lactamase (BLA) Follow-Up Assay (AID 2283970)
Outline: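 RXRa-UAS-bla HEK293T cells seeded at 2,500/well in phenol red-free DMEM with 2% charcoal-stripped FBS, exposed to compound 16h at 37C/5% CO2 in qHTS. Viability read by CellTiter-Glo ATP luminescence; bidirectional fitting against DMSO baseline, signal loss indicating cytotoxicity.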

CNC(C)Cc1ccc2c(c1)OCO2 (stereo not given)
outcome [1]: inactive | outcome [2]: inactive | outcome [3]: inactive | outcome [4]: inactive | outcome [5]: inactive | outcome [6]: inactive | outcome [7]: inactive

CCc1cc(OC)c(C[C@H](C)N)cc1OC
outcome [2]: inactive | outcome [3]: inactive | outcome [8]: inactive | outcome [9]: inactive

CCN[C@@H](C)Cc1ccccc1
outcome [2]: inactive

C[C@]12CC[C@H]3[C@@H](CCC4=CC(=O)CC[C@@H]43)[C@@H]1CC[C@@H]2OC(=O)CCC1CCCCC1
AC50 (PGR (gene 5241) [10]): 2.39 µM (active) | outcome (PGR (gene 5241) [11]): inactive | outcome [12]: inactive | outcome [13]: inactive | AC50 (PGR (gene 5241) [14]): 0.0731 µM (active) | outcome (PGR (gene 5241) [15]): inactive | outcome [16]: inactive | outcome [17]: inactive

CCn1cc[n+](C)c1
outcome (THRA (gene 7067)): inactive | outcome (THRB (gene 7068) [18]): inactive | outcome (THRB (gene 7068) [19]): inactive | outcome [20]: inactive

CC1COC2(c3ccccc3Cl)c3cc(Cl)ccc3NC(=O)CN12 (stereo not given)
outcome (PGR (gene 5241) [11]): inactive | outcome [12]: inactive | outcome [13]: inactive | outcome (PGR (gene 5241) [15]): inactive | outcome [16]: inactive

O=C(CBr)Nc1ccc(Cl)cc1C(=O)c1ccccc1F
outcome (PGR (gene 5241) [10]): inactive | outcome (PGR (gene 5241) [11]): inactive | outcome [12]: inactive | outcome [13]: inactive | outcome (PGR (gene 5241) [14]): inactive | outcome (PGR (gene 5241) [15]): inactive | outcome [16]: inactive | outcome [17]: inactive

CCC(=O)O[C@@H]1C=C2CCC3C(CCC4(C)C3CC[C@@H]4OC(=O)CC)C2CC1 (stereo not given in full)
AC50 (PGR (gene 5241) [10]): 4.48 µM (active) | outcome (PGR (gene 5241) [11]): inactive | outcome [12]: inactive | AC50 (PGR (gene 5241) [14]): 0.165 µM (active) | outcome (PGR (gene 5241) [15]): inactive | outcome [17]: inactive

O=C(O)CCCCCCNC1c2ccccc2CCc2ccccc21
outcome [9]: inactive | outcome [21]: inactive | AC50 (THRA (gene 7067)): 23.8 µM (active) | outcome (THRB (gene 7068) [18]): inactive | AC50 (THRB (gene 7068) [19]): 13.2 µM (active) | outcome [20]: inactive | outcome [22]: inactive
